The target in this experiment is Shiga toxin 2 (Escherichia coli O157:H7) (UniProt P09385+P09386). The experiment can be described thus: E. coli 0.157:H7 Shiga Toxin SOP - stx2 screening assay. It is filed as functional. Details: scale not given: direction of the effect not stated beside the values. The conditions noted are these: 30 µM.
For the compound `Cc1ccn2cc(C(=O)N3CCCC3c3c(C)nn(C)c3C)nc2c1` (stereo not given), the Percent Effect was -1.23%.

In the case of `O=C(NCc1ccoc1)Nc1ccc(CN2CCOC2=O)cc1`, the Percent Effect is -75.3%.

`COc1cccc2c1OCC(CNC(=O)CCCN1CCOCC1)C2` (stereo not given): the Percent Effect amounted to 5.01%.

Take `O=C1NCCCCC1Sc1nnc(C2CC2)n1C1CC1` (stereo not given): the Percent Effect is 3.62%.

As to `Cc1nc(C(=O)N2CCC(Cc3cnc4[nH]ccc4c3)C2)co1` (stereo not given), the Percent Effect was 62.2%.

Regarding `Cc1nn(C)c(N(C)C)c1CNC1CCc2c(F)cccc21` (stereo not given), the Percent Effect was found to be 33.1%.

For `CNC(=O)c1cccc(NC(=O)CN2CCN(S(C)(=O)=O)CC2)c1`, the Percent Effect is 1.24%.

In the case of `NC(=O)c1cc(C2CCCN(C(=O)CCc3cscn3)C2)n[nH]1` (stereo not given), the Percent Effect was -14.1%.

For `COC(=O)c1sccc1NC(=O)C1CCCN1C(=O)c1ccco1` (stereo not given), the Percent Effect is -12.3%.

In the case of `COC(=O)Cn1c(=O)nc2n1C(=O)N(c1ccc(Cl)cc1)C2`, the Percent Effect is -16.1%.

For the origin of these results see ChEMBL document CHEMBL3988442, “University of Dundee, Small-Polar-MMV Screening Library” (2021).
